{"source": "PubChem BioAssay (NCATS)", "note": "Records with an inconclusive call do not appear. Where a call stands in place of a potency, no number is given. Activity calls are given as the source filed them. Calls follow the shape of the dose curve; as a rule, active = well fitted cell-killing curve with a large enough effect; inconclusive = small, poorly fitted or top-dose-only effect, or effect the other way; inactive = no such curve, though single readings can be large or run the other way. Potency is read from the fitted curve at half-maximal effect.", "data": [{"test": "Quantitative highthroughput screen to assess conditional lethalithy of SEM cells grown in RPMI1640 with unreated serum (RPMI+s) (AID 1963883); also: nearly all actives have a fitted effect of over 35% in size", "details": "SEM B-ALL cells, CellTiter-Glo viability, 48 h; series mostly up to 45.8 µM", "excerpt": "Assay Provider: Jason Cantor Ph.D.\nDepartment of Biochemistry\nUniversity of Wisconsin-Madison, Madison, WI, USA\nChemical screening studies have identified drug sensitivities across hundreds of cancer cell lines but most putative therapeutics fail to translate. Discovery and development of drug candidates in models that more accurately reflect nutrient levels in human blood is a major challenge. Here we performed high-throughput screens in conventional versus Human Plasma-Like Medium (HPLM) to identify compounds that were \"missed\" when screening using the artificial culture condition. Sets of conditional anticancer compounds spanned phases of clinical development and included non-oncology drugs were assessed. […] We also traced conditional phenotypes for several chemotherapeutics to availability of HPLM-specific metabolites and confirmed others for compounds whose reported targets are encoded by nonessential genes. Our findings establish generalizable strategies for exploiting conditional lethality in HPLM to reveal therapeutic candidates and mechanisms of action in cancer cells.\nDescribed herein are the results of each viability screens against three cell lines: NOMO1 (an acute myeloid leukemia cell line); P12-Ichikawa (a T-cell acute lymphoblastic leukemia); and SEM (a B-cell ALL). Each assay was screened using 3 different cell culture media: homemade human plasma-Like medium with 10% dialyzed fetal bovine serum (HPLM+ds); RPMI1640 with 10% untreated FBS and 5mM glucose (RPMI+s); and RPMI1640 with 10% dialyzed fetal bovine serum and 5 mM glucose (RPMI+ds).\nPROTOCOL TABLE (as described by Inglese J, Shamu CE and Guy RK. 2007)\nSEQUENCE No. (e.g., 1, 2, 3, etc.); […] (e.g., Cells, Incubation, Reagent, etc.); VALUE and DESCRIPTION.\n1; Cells; 5 uL; white, solid bottom 1536-well Greiner assay plate.\n2; Compounds; 23 nL; Kalypsis pin tool (Wako USA) equipped with a 1536-well pin head to transfer to the assay plates.\n3; Incubation; 48 hours; 37C incubation.\n4; Reagent; 3 uL; CellTiter Glo (Promega).\n5; Incubation; 5 min, room temperature\n6; Detection; Luminescence, Viewlux PerkinElmer.\nNOTES (numbers refer to Sequence numbers above)\n1. Briefly, 5 ul of cell reagent was dispensed using a Multidrop Combi Dispenser. The NOMO1 and SEM cells were plated at 500 cells/well and the P12-Ichikawa line at 1000 cells/well.\n2. After seeding the cells, 23 nL of MIPE 4.1 library compounds (in DMSO) were added to each plate using a Kalypsys 1536 Pintool dispenser. Bortezomib at final concentration of […] and DMSO were added to each plate as positive and negative controls respectively. For each screen, MIPE 4.1 compounds were added over an eleven-point concentration range […] in 3-fold dilutions.\n3. Each plate was covered with a stainless steel gasketed lid to prevent evaporation and incubated for 48 hour at 37C, 95% relative humidity, and 5% CO2.\n4-5. Three microliter CellTilter-GloTM luminescent substrate mix (Promega) reagent was added to the assay plate and incubated at room temperature for 5 min.\n6. The luminescence signal was measured using a ViewLux (PerkinElmer) multiplate reader with a 2 second exposure time per plate. Data for each compound were normalized as percent viability such that measurements for DMSO and the empty well controls in each plate were defined as 100% and 0%, respectively.", "values": [{"smiles": "CC(C)(C)NCC(O)c1ccc(O)c(CO)c1", "note": "(stereo not given)", "Potency": "inactive"}, {"smiles": "O=c1[nH]c(=O)n([C@H]2C[C@@H](O)[C@@H](CO)O2)cc1C=CBr", "Potency": "inactive"}, {"smiles": "CC(C)C1CCC(C(=O)N[C@H](Cc2ccccc2)C(=O)O)CC1", "note": "(stereo not given in full)", "Potency": "inactive"}, {"smiles": "CC(C)(O)Cn1c(NC(=O)c2ccc(-c3cn[nH]c3)s2)nc2cc(CN3CCOCC3)ccc21", "Potency": "66.2 nM (active)"}, {"smiles": "CCOC(=O)c1ccc(C#Cc2ccc3c(c2)C(C)(C)CCS3)nc1", "Potency": "inactive"}, {"smiles": "Cn1cc(-c2ccc3nnc(C(F)(F)c4ccc5ncccc5c4)n3n2)cn1", "Potency": "inactive"}, {"smiles": "CC(C)(C)C(=O)OCOP(=O)(COCCn1cnc2c(N)ncnc21)OCOC(=O)C(C)(C)C", "Potency": "105 nM (active)"}, {"smiles": "CCC[C@H]1C[C@H](C(=O)N[C@@H]([C@@H]2O[C@@H](SC)[C@@H](O)[C@@H](O)[C@@H]2O)[C@H](C)Cl)N(C)C1", "Potency": "inactive"}, {"smiles": "FC(F)(F)c1ccc(Nc2nc3ccc(Oc4ccnc(-c5ncc(C(F)(F)F)[nH]5)c4)cc3[nH]2)cc1", "Potency": "18700 nM (active)"}, {"smiles": "CCCC(CCC)C(=O)O", "Potency": "inactive"}, {"smiles": "CCc1ccc(C(=O)Nc2cc(CN3CCN(C)CC3)cc(C(F)(F)F)c2)cc1C#Cc1cnc2ccnn2c1", "Potency": "inactive"}, {"smiles": "CCNC(=O)c1noc(-c2cc(C(C)C)c(O)cc2O)c1-c1ccc(CN2CCOCC2)cc1", "Potency": "41.8 nM (active)"}, {"smiles": "Nc1nccc(Oc2ccc(NC(=O)c3c[nH]cc(-c4ccc(F)cc4)c3=O)cc2F)c1Cl", "Potency": "590 nM (active)"}, {"smiles": "CC(=O)Nc1cccc(-n2c(=O)n(C3CC3)c(=O)c3c(Nc4ccc(I)cc4F)n(C)c(=O)c(C)c32)c1", "Potency": "1480 nM (active)"}, {"smiles": "COc1ccc(-n2nc(C(N)=O)c3c2C(=O)N(c2ccc(N4CCCCC4=O)cc2)CC3)cc1", "Potency": "inactive"}, {"smiles": "Nc1nnc(-c2cccc(Cl)c2Cl)c(N)n1", "Potency": "inactive"}, {"smiles": "COC1=C(OC)C(=O)C(CC=C(C)CCC=C(C)CCC=C(C)CCC=C(C)CCC=C(C)CCC=C(C)CCC=C(C)CCC=C(C)CCC=C(C)CCC=C(C)C)=C(C)C1=O", "Potency": "inactive"}, {"smiles": "COCCOc1nc(-c2ccc(Cl)c(Cl)c2)n(-c2ccc(NC(=O)CCl)cc2)n1", "Potency": "inactive"}, {"smiles": "CC(C)NCC(O)COc1ccc(CCOCC2CC2)cc1", "note": "(stereo not given)", "Potency": "inactive"}, {"smiles": "CC(C)c1cnn2c(NCc3ccccc3)cc(N[C@@H](CO)[C@H](O)CO)nc12", "Potency": "590 nM (active)"}, {"smiles": "CN(C)C1CCN(C(=O)c2ccc(NC(=O)Nc3nc(N4CCOCC4)nc(N4CCOCC4)n3)cc2)CC1", "Potency": "166 nM (active)"}, {"smiles": "COc1cc2c(c(OC)c1OC)-c1ccc(OC)c(=O)cc1[C@@H](NC(C)=O)CC2", "Potency": "inactive"}, {"smiles": "Cc1cncc2cccc(S(=O)(=O)N3CCCN(C(=O)CN)C[C@@H]3C)c12", "Potency": "5260 nM (active)"}, {"smiles": "Cc1cc(Nc2cc(N3CCN(C)CC3)nc(C=Cc3ccccc3)n2)n[nH]1", "Potency": "540 nM (active)"}, {"smiles": "Cn1cc(C2=C(c3c4n(c5ccccc35)CCC(CN)C4)C(=O)NC2=O)c2ccccc21", "note": "(stereo not given)", "Potency": "10500 nM (active)"}, {"smiles": "CC(C)=CCCC(C)=CCCC(C)=CCSc1ccccc1C(=O)O", "Potency": "6620 nM (active)"}, {"smiles": "CCc1cc(C(N)=S)ccn1", "Potency": "8330 nM (active)"}, {"smiles": "CCOC1OC(=O)C[C@H]1NC(=O)[C@@H]1CCCN1C(=O)[C@@H](NC(=O)c1ccc(N)c(Cl)c1)C(C)(C)C", "note": "(stereo not given in full)", "Potency": "inactive"}, {"smiles": "CCC(=O)NCC[C@@H]1CCc2ccc3c(c21)CCO3", "Potency": "5260 nM (active)"}, {"smiles": "Cn1c(=O)c2c(ncn2CC(O)CO)n(C)c1=O", "note": "(stereo not given)", "Potency": "inactive"}, {"smiles": "COc1cccc([C@@H](C)NCCCc2ccccc2Cl)c1", "Potency": "inactive"}, {"smiles": "OCCn1cc(-c2ccc3c(c2)CCC3=NO)c(-c2ccncc2)n1", "Potency": "inactive"}, {"smiles": "O=C(NCCS(=O)(=O)c1ccc(C(F)(F)F)cn1)c1ccc(Cl)cc1", "Potency": "inactive"}, {"smiles": "O=c1[nH]c(=O)n(C2CCCO2)cc1F", "note": "(stereo not given)", "Potency": "inactive"}, {"smiles": "CC[C@]1(O)C[C@H]2CN(CCC3=c4ccccc4=N[C]3[C@@](C(=O)OC)(c3cc4c(cc3OC)N(C)[C@H]3[C@@](O)(C(N)=O)[C@H](O)[C@]5(CC)C=CCN6CC[C@]43[C@@H]65)C2)C1", "Potency": "59 nM (active)"}, {"smiles": "CCC(C)(Oc1ccc(C2(c3ccc(OC(C)(CC)C(=O)O)cc3)CCCCC2)cc1)C(=O)O", "note": "(stereo not given)", "Potency": "inactive"}, {"smiles": "CN1CCC[C@H]1CCO[C@](C)(c1ccccc1)c1ccc(Cl)cc1", "Potency": "inactive"}, {"smiles": "CC(O)C1C(=O)N2C(C(=O)O)=C(SC3CNC(C(=O)N(C)C)C3)C(C)C12", "note": "(stereo not given)", "Potency": "inactive"}, {"smiles": "Clc1ccc(C(c2ccc(Cl)cc2)n2cc[n+](CC(OCc3ccc(Cl)cc3Cl)c3ccc(Cl)cc3Cl)c2)cc1", "note": "(stereo not given)", "Potency": "13200 nM (active)"}, {"smiles": "COc1ccc(CCN2CCN(CCCc3ccccc3)CC2)cc1OC", "Potency": "inactive"}]}]}
